Sm TGR inh: inhibitors of Schistosoma mansoni thioredoxin glutathione reductase | Q962Y6 | Potency, µM (top dose mostly 114 µM), for the others: at the highest dose activity change, negative = inhibition, most hits filed as inhibitors | purified TGR, DTNB reduction, TNB absorbance 405 nm | actives 3% (n = 360,000); also: potency is read from the fitted curve at half-maximal effect; nearly all actives have a fitted effect of over 60% in size
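Kinetic colorimetric format: TGR-catalysed, NADPH-driven DTNB reduction monitored via TNB absorbance. Enzyme dispensed at 20 nM; compound exposure 15 min at room temperature before reaction start.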
Pf growth 48h: inhibits P. falciparum growth in the first generation, 48 h; P. falciparum luciferase growth in erythrocytes, 48 h; Potency, µM (doses to about 28.7 µM), without a hit: at the top dose activity change, negative = inhibition, hits mostly inhibitors; actives 5.9% (n = 310,000); AID 504832; also: potency is read from the fitted curve at half-maximal effect
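Parasite viability was followed by luminescence of a genomically integrated firefly luciferase. Cultures held 0.1% parasitemia at 2% hematocrit (final), incubated under 5% CO2 at 37 C.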
Pf growth 96h: inhibits malaria parasite growth, 96 h; P. falciparum luciferase reporter growth, 96 h; Potency, µM (highest dose often 28.7 µM), inactives show at the highest dose activity change, negative = inhibition, actives largely listed as inhibitors; actives 6.9% (n = 320,000); AID 504834; also: potency is read from the fitted curve at half-maximal effect
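Two-generation exposure (96 h) targets delayed-death phenotype. Reporter parasites carrying integrated firefly luciferase, in red cells at 2% hematocrit and 0.05% parasitemia final, kept at 37 C, 5% CO2; luminescence loss indicates inhibition.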
HCMV antiviral: inhibitors of human cytomegalovirus | activity change, negative = inhibition, % at 57.5 µM | AID 1259415 | HFF cells, HCMV-luciferase reporter, 72 h; hits give low values | actives 4.5% (n = 410,000); in the data active = activity change below about -60%; inconclusive = no clear call, values can overlap the other calls; inactive = above about -39%
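Screen run at 2 compound doses on HFFs infected with reporter HCMV, MOI 1 PFU/cell. Luciferase activity from cell lysates at 72 h post infection gave inhibition relative to buffer-only and Salinomycin wells.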
FBPA Giardia inh: inhibitors of Giardia lamblia fructose-1,6-bisphosphate aldolase; A8B2U2; purified Giardia FBPA; Potency, µM (top dose mostly 59.6 µM), for inactives: at the highest dose activity, negative = inhibition, usual class: inhibitors; actives 0.71% (n = 290,000); AID 2451; also: potency is read from the fitted curve at half-maximal effect; nearly all actives have a fitted effect of over 55% in size
Target sequence (A8B2U2 whole entry, looked up): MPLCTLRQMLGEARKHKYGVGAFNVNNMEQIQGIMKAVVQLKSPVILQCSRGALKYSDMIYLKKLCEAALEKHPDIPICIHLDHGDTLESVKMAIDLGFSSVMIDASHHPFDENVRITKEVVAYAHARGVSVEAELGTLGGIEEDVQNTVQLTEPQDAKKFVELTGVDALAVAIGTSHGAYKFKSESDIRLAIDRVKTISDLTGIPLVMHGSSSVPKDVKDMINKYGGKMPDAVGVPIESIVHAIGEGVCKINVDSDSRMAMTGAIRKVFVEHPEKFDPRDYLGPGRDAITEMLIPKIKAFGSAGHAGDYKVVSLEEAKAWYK
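Giardia FBPA (40 nM reagent) was preincubated 10 min at RT with compound (up to 57.5 uM final), then substrate plus GAPDH/TPI/NAD/arsenate coupling system with diaphorase/resazurin was added; resorufin fluorescence (525/598 nm) was read after 20 min.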
The depositor's hits bear a star; i = inactive; ? = inconclusive; . = no result shown; [ ] = another dose, or the depositor's remark. The list is not random: actives were taken first. Their share in the collection is about 14%. Unless noted, calls follow the shape of the dose curve; as a rule, active = well fitted curve in the direction sought with a large enough effect; inconclusive = small, poorly fitted or top-dose-only effect, or another doubt; inactive = no such curve, though single readings can be large; an effect the other way counts as inactive or inconclusive. % is scaled to controls: 0 for no effect and ±100 for the full control effect.

SMILES	Sm TGR inh	Pf growth 48h	Pf growth 96h	HCMV antiviral	FBPA Giardia inh
FC(F)(F)c1ccccc1NC(=S)Nc1cccc2cnccc12	35µM*	-22%	22%	-28	?
COc1ccccc1NC(=O)c1ccc([N+](=O)[O-])o1	.	.	.	-63*	.
O=C(N/N=C/c1ccccc1Cl)c1ccncc1	-16%	14%	3%	16	-3%
CCOC(=O)COc1ccc(Br)cc1/C=C1\SC(N)=NC1=O	-17%	?	-5%	20	0%
O=C(c1ccccc1F)N1CCN(C(=O)C2CC2)CC1	-24%	12%	?	-14	.
Cc1nc(C(F)(F)F)ccc1C(=O)Nc1ccc(C(F)(F)F)cn1	-1%	26%	-19%	-34	0%
OCCCNc1ncnc2scc(-c3ccc(Cl)cc3)c12	5%	-21%	-18%	-80*	-4%
Cc1ccc(Nc2nc(N)nc(CN3CCN(Cc4ccc5c(c4)OCO5)CC3)n2)cc1Cl	1%	?	101%[5.75 µM]	-20	4%
COc1cc(C(=O)Nc2ccc(NC(=O)c3ccccc3Cl)nc2)cc(OC)c1OC	9%	9.3µM*	147%	-35	4%
COCC(=O)O[C@]1(CCN(C)CCCc2nc3ccccc3[nH]2)CCc2cc(F)ccc2[C@@H]1C(C)C	-22%	1.5µM*	2.4µM*	-98*	?
COCc1ccc(C(=O)NC2CCCc3c2cnn3-c2ccc(C)c(C)c2)o1 (centres undefined)	-35%	-10%	?	-77*	-11%
CC(NC(=O)c1ccc(Cl)cc1Cl)C(c1ccccc1)N1CCOCC1 (centres undefined)	18%	-12%	-25%	-66*	0%
Cc1cc[n+](C(C)C(=O)c2ccc(-c3ccccc3)cc2)cc1 (centres undefined)	-1%	1.2µM*	26%	-102*	4%
CCN(CC)C(=O)c1ccc2nc([C@@H]3O[C@H](CO)[C@H](O)[C@H](O)[C@H]3O)[nH]c2c1	.	.	.	-22	.
c1cc2c(cc1C1OC[C@@H]3C(c4ccc5c(c4)OCO5)OCC13)OCO2 (some centres undefined)	.	.	.	.	5%
CCOc1ccc(NCc2cccn2-c2nnc(N3CCC(C(=O)NCC(C)c4ccccc4)CC3)s2)cc1 (centres undefined)	6%	.	.	-80*	.
CCN1CCCC1CNCc1cccc(OC)c1OCc1ccccc1 (centres undefined)	-2%	-26%	12µM*	-34	-15%
CCCCOCCCNC(=O)C[C@@H]1C[C@@]2(C(=O)OC)CC(C)(C)CC=C2N(Cc2ccccc2)C1=O	.	.	.	-3	.
Cc1ccc(NC(=O)CC2Nc3cccc4cccc(c34)NC2=O)cc1 (centres undefined)	40µM*	.	.	20	.
C[C@H](CO)N1C[C@H](C)[C@@H](CN(C)C(=O)NC2CCCCC2)Oc2ccc(NS(=O)(=O)c3ccc(F)cc3)cc2C1=O	.	.	.	5	.
COc1cc2cc3c(N)c(C(=O)Nc4sc(C)c(C)c4C#N)sc3nc2cc1OC	27%	?	12µM*	-1	?
CNc1oc(C)nc1S(=O)(=O)c1ccccc1	1.6µM*	-2%	.	5	-20%
COc1ccc(N2CC(C(=O)Nc3ccc(S(=O)(=O)Nc4nccs4)cc3)CC2=O)c(OC)c1 (centres undefined)	-8%	-18%	-31%	3	.
Cc1ccc(CNC(=O)CCC(=O)N2CC(C)Oc3ccccc32)cc1 (centres undefined)	3%	4%	64%	8	8%
CCOC(=O)c1c(C2COc3ccccc3O2)csc1N (centres undefined)	3%	.	.	-33	0%
SMILES	Sm TGR inh	Pf growth 48h	Pf growth 96h	HCMV antiviral	FBPA Giardia inh
NC(=O)CC(NC(=O)c1ccccc1)c1ccc(NCCN2CCCCC2)c([N+](=O)[O-])c1 (centres undefined)	28%	-23%	?	-11	6%
CCOC(=O)c1cc2sc(C)cc2n1CC(=O)Nc1cccc(C)c1C	-1%	?	10%	10	4%
CC(C)n1cnc2c(NCc3ccccc3)cc(Cc3ccc(F)cc3)cc21	3%	10µM*	6.6µM*	-24	.
CCn1c(SCC(=O)Nc2ccc3c(c2)OCO3)nc2c1c(=O)n(C)c(=O)n2C	7%	12%	?	-2	2%
COc1ccc(OC)c(CCNC(=O)CS(=O)(=O)Cc2nc(-c3ccc(C)cc3)oc2C)c1	-9%	9%	53%	2	0%
COc1ccccc1CN(C)C(=O)c1cccc(S(=O)(=O)N2CCCc3ccccc32)c1	2%	7.4µM*	9.3µM*	-36	.
O=C(Nc1cccc(Cl)c1)Nc1ccc(Br)cc1F	-8%	?	?	-69*	-1%
CCCCOC(=O)C[N+](C)(C)CCOC1CC2CCC1(C)C2(C)C (centres undefined)	-13%	1.5µM*	?	?	9%
C/C(=N/NC(=O)c1ccc(C(C)(C)C)cc1)c1ccccn1	.	.	.	-98*	.
CSCCC(=O)N1CCC(n2nccc2NC(=O)CCCc2ccccc2)CC1	-27%	?	?	13	.
CNc1snc(C)c1C(=O)OCC(=O)c1cc(F)ccc1OC	-2%	?	?	-31	.
COc1cc(NCCC(=O)c2cccs2)c(OC)cc1Cl	1.3µM*	i	2%	28	-8%
COc1ccc(NC(=O)c2ccc3[nH]c(C)cc(=O)c3c2)cc1	1%	.	.	-4	.
Cc1cc(-c2nc3ncccc3o2)ccc1NC(=O)COc1cc(C)c(Cl)c(C)c1	-1%	.	.	2	.
C[C@@H]1ON(C)[C@H]2C[C@H]3c4[nH]c5ccccc5c4CCN3C[C@@H]12	.	.	.	11	.
COc1cc2c(cc1OC)CN(C(=O)c1ccc(Br)o1)CC2	40µM*	?	?	-10	-8%
CCO[C@@H]1OC(C(=O)Nc2ccccc2)=C[C@H](c2ccc3c(c2)OCO3)[C@H]1CCCO	0%	-47%	?	8	-10%
Cc1nn2c(-c3ccco3)ccnc2c1-c1ccc(F)cc1	0%	.	.	-2	.
N/C(COc1cc(Cl)cc(Cl)c1)=N\O	4%	17%	7%	-65*	0%
Cc1ccc(CNC(=O)c2ccc(CSCc3ccc(Cl)cc3)o2)cc1	40µM*	.	.	25	.
Cc1cccc(N2C(=O)CC(Sc3nc(-c4ccccc4)c4cc(Cl)ccc4n3)C2=O)c1 (centres undefined)	3%	-1%	178%	-10	-2%
CCOc1ncccc1C(=O)NCCc1c[nH]c2ccccc12	8%	-17%	-11%	-66*	.
COc1ccc(N=Nc2nc(-c3ccccc3)c(-c3ccccc3)[nH]2)cc1	-9%	?	?	33	2%
Cc1c(C(=O)Nc2ccc(Oc3ccccc3)cc2)sc2nc3n(c(=O)c12)CCC3	9%	12µM*	17µM*	-26	0%
COCCN(C(=S)Nc1ccc(C(C)C)cc1)C(C)c1cccs1 (centres undefined)	-2%	?	-10%	-10	0%
